Screening results deposited in PubChem by National Center for Advancing Translational Sciences (NCATS).
Sampled rows, rich in hits. Any-hit rate of the full collection: about 21%.
IL1B secr inh: qHTS for Inhibitors of Inflammasome Signaling: IL-1-beta AlphaLISA Primary Screen; THP-1 LPS/ATP IL-1B secretion, AlphaLISA, 16 h; hits give low values; activity change, % at 57.5 µM; 4.7% of 360,000 active; in the data active = activity change below about -50%; inconclusive = mostly about -30% to -49%; note: % is set by controls: 0 for no effect and ±100 for the full control effect
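THP-1 cells pretreated 1 hr with compounds (up to 57.5 uM final), then stimulated with LPS (250 ng/mL final) plus ATP (1.25 mM final); secreted IL-1B measured by AlphaLISA after 16 hr, decreased signal indicating inhibition.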
TDP1 cell CPT: qHTS for Inhibitors of human tyrosyl-DNA phosphodiesterase 1 (TDP1): qHTS in cells in presence of CPT. Potency, µM (highest dose often 46.2 µM), for the others: at the highest dose activity change, negative = growth inhibition, hits mostly inhibitors. 12% of 420,000 active. AID 686979, 2013. chicken DT40 Tdp1-/-;hTDP1 cells + 20 nM CPT, ATP luminescence, 48 h; note: potency is the fitted concentration of half-maximal effect; % is set by controls: 0 for no effect and ±100 for the full control effect; nearly all actives have a fitted effect of over 55% in size
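Chicken DT40 Tdp1-/- cells complemented with human TDP1, 400 cells/well, exposed to compounds plus 20 nM camptothecin for at least 48 h at 37 C; viability read as ATP content by CellTiter-Glo luminescence.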
DT40 TDP1 no CPT: qHTS for Inhibitors of human tyrosyl-DNA phosphodiesterase 1 (TDP1): qHTS in cells in absence of CPT; DT40 Tdp1-/- hTDP1 cells, no CPT, ATP luminescence, 48 h; Potency, µM (highest dose often 46.2 µM), for the others: at the top dose activity change, negative = growth inhibition, most hits filed as inhibitors; 15% of 420,000 active; note: potency is the fitted concentration of half-maximal effect; % is set by controls: 0 for no effect and ±100 for the full control effect; nearly all actives have a fitted effect of over 55% in size
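Chicken DT40 Tdp1-/- cells stably complemented with human TDP1 were seeded at 400 cells/well with DMSO in place of 20 nM camptothecin. After compound pinning, cells grew at least 48 hr at 37 °C; viability read by CellTiter-Glo luminescence.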
D3 antag: qHTS of D3 Dopamine Receptor Antagonist: qHTS; D(3) dopamine receptor (Homo sapiens), P35462; D3R cells, DiscoveRx beta-arrestin luminescence, antagonist mode; hits give low values; max response, negative = inhibition, %; 2.5% of 360,000 active; AID 652054, 2013; in the data active = max response below about -50%; inconclusive = no clear call, values can overlap the other calls; note: % is set by controls: 0 for no effect and ±100 for the full control effect
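Cells plated overnight at 1500 cells/well, then exposed to library compounds with dopamine controls for 90 minutes at 37 degrees C. DiscoveRx reagent added for 30–60 minutes at room temperature; luminescence read, quantitative HTS format.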
ClpP mod: qHTS Assay for Activators of ClpP | ATP-dependent Clp protease proteolytic subunit (Bacillus subtilis (strain 168)), P80244 | purified B. subtilis ClpP, FRET peptide cleavage, 20 min | Potency, µM (doses to about 57.5 µM), for inactives: at the top dose activity change, negative = active | 1.9% of 340,000 active | AID 651965, 2013; active = well fitted falling curve with a large enough effect; inconclusive = small, poorly fitted or top-dose-only effect; inactive = no such curve, though single readings can be large or run the other way; note: potency is the fitted concentration of half-maximal effect; the source files actives as falling curves though it sought activators and does not explain the sign; nearly all actives have a fitted effect of over 65% in size
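ClpP 10 microg/mL final, pH 8 Tris/KCl buffer with BSA, glycerol, Tween-20; compound pinned in; FRET-FV substrate; RT 20 min; Ex320/Em430; ΔFRET vs ADEP 5.8 microM, DMSO, no enzyme.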
DRD3 agonist: qHTS of D3 Dopamine Receptor Agonist: qHTS | D(3) dopamine receptor (Homo sapiens), P35462 | 0.58% of 410,000 active | D3R DiscoveRx beta-arrestin cells, luminescence, 90 min | max activation, %; in the data active = max activation above about 30%; note: 0% is about no effect
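Agonist-mode cell screen: cells plated at 1500/well and incubated overnight at 37 °C, then exposed to library compounds for 90 min at 37 °C. Detection reagent was added for 30–60 min at room temperature, and luminescence was read.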
* hit, by the source's call; ? = inconclusive; / = no result given; [ ] = another dose, or the depositor's remark. Unless noted, calls come from the whole dose curve; as a rule, active = well fitted inhibition curve with a large enough effect; inconclusive = small, poorly fitted or top-dose-only effect; inactive = flat fitted curve, though single readings scatter.

SMILES	IL1B secr inh	TDP1 cell CPT	DT40 TDP1 no CPT	D3 antag	ClpP mod	DRD3 agonist
COC(=O)c1ccc(NC(=O)CSc2cn(CC(=O)N3CCCCCC3)c3ccccc23)cc1	/	?	18µM*	/	1%	-6
Cc1ccc(-c2nc3ccsc3c(=O)[nH]2)cc1	40	-7%	-9%	?	/	5
COc1cccc2cc(C(=O)NCc3ccccc3Cl)c(=O)oc12	2	10%	0%	-9	/	4
CC(=O)Nc1ccccc1-c1nc(CNC(=O)c2ccc(C)cc2)c(C)o1	/	-3%[9.04 µM]	?	/	/	/
CC1CCCCN1Cc1c(O)ccc2c(=O)c(-c3nc4ccccc4s3)c(N)oc12 (configuration not stated)	-30	?	23µM*	-12	/	-3
Cc1cc(Cl)ccc1OCC(=O)N(Cc1ccco1)Cc1ccco1	/	?	23µM*	/	-1%	13
CCN(CC)S(=O)(=O)c1cccc(-c2nnc(SCc3nc4ccccc4s3)o2)c1	-26	?	21µM*	18	-8%	-1
Cc1ccc(N2CCN(c3ccc(NCc4nc5ccccc5n4C)cc3)CC2)cc1	6	?	16µM*	?	-22%	-12
COc1ccc(-n2nnnc2-c2cccnc2)cc1	19	2%	-20%	12	-2%	2
N#Cc1nc(COc2ccc(Cl)cc2)oc1N1CCCCCC1	-59*	-9%	-25%	-25	0%	-14
CCN(CC)c1ccc(/C=C/c2sc3ccccc3[n+]2CCCCI)cc1	/	0.63µM*	0.45µM*	/	1%	/
Nc1nc2ccccc2n1C(=O)c1ccccc1	9	?	18µM*	26	1%	1
CCN(C(=O)c1cccc(Br)c1)c1ccccc1	-9	0%	-25%	16	/	2
CCN1C(=O)/C(=C/N(C(C)=O)c2ccccc2)N(c2ccccc2)C1=S	?	?	?	-81*	8%	-5
COCCn1c(=O)[nH]c2cc(C(=O)N3CCN(c4ccc(OC)cc4)CC3)ccc2c1=O	27	-31%	?	-23	/	0
COCCNC(=O)Cn1nc(-c2ccccc2F)ccc1=O	0	-16%	-5%	16	1%	-8
C[C@H](CO)N1C[C@H](C)[C@@H](CN(C)C(=O)Nc2ccccc2)Oc2ccc(NS(=O)(=O)c3ccc(F)cc3)cc2C1=O	-5	17%	-12%	13	1%	37*
CN1CCN(CC(=O)Nc2nnc(-c3cccs3)s2)CC1	3	1%	0%	10	22µM*	2
CCC(c1nnnn1-c1ccc2c(c1)OCCO2)N1CCN(Cc2c(F)cccc2Cl)CC1 (configuration not stated)	?	?	23µM*	-26	-5%	-10
COC(=O)c1c(-c2ccccc2)noc1-c1ccccc1	22	10%	5%	4	/	15
O=C(CSc1nccn1-c1ccc(F)cc1)Nc1nc2ccccc2s1	/	-1%	-16%	/	2%	-9
O=[N+]([O-])c1ccccc1CCc1ccccc1[N+](=O)[O-]	-5	-5%	-16%	-3	/	-10
Cc1ccc(C2NC(=O)c3ccccc3N2)s1 (configuration not stated)	22	5.8µM*	4.6µM*	5	28µM*	-8
O=C1OC(c2ccccc2)Cc2cc(C(=O)N3CCN(c4ccc(F)cc4)CC3)ccc21 (configuration not stated)	-13	18µM*	?	-17	2%	-8
Cc1cc(C)n2cc(CSc3nnc(N)s3)nc2n1	-3	-3%	-12%	-53*	-22%	1
SMILES	IL1B secr inh	TDP1 cell CPT	DT40 TDP1 no CPT	D3 antag	ClpP mod	DRD3 agonist
C/C(=N/NC(=O)c1cc2ccccc2cc1O)c1ccco1	0	26µM*	13µM*	7	2%	2
O=C1C2=C(S[C@@H]3O[C@H](CO)[C@@H](O)[C@H](O)[C@H]3O2)C(=O)c2ccccc21	/	0.65µM*	0.65µM*	/	/	/
Cc1cccc(C2=Nc3ccccc3N=C(c3cc(Cl)ccc3O)C2)c1	/	?	?	/	-10%	-17
CCCn1c(-c2cccc(Br)c2)nc2ccccc21	/	-18%	-26%	/	-24%	7
Cc1cc(Cl)ccc1NC(=S)NCc1ccccc1Cl	-5	?	26µM*	2	1%	2
FC(F)C(F)(F)Oc1cccc(Nc2nccn3c(-c4cc(C(F)(F)F)cc(C(F)(F)F)c4)cnc23)c1	-6	?	?	-15	5%	-3
CCC(CC)COC(=O)C1=C(C)NC(=O)NC1c1ccccc1Br (configuration not stated)	-26	?	?	-11	0%	4
CC/C(=C\c1ccccc1)c1cccc2oc3ccccc3c12	/	?	?	/	4%	/
N=c1c(S(=O)(=O)c2ccccc2)cc2c(=O)n3ccccc3nc2n1CCCN1CCOCC1	-9	2%	-27%	10	/	3
NC(=S)NN=Cc1nccc2ccccc12	109	2.3µM*	2.1µM*	0	/	4
CC(=O)N/C(=C\c1ccccc1)C(=O)OCc1cc(C)ccc1C	4	9%	-2%	-15	/	7
O=S(=O)(CC(CN1CCCCC1)N1CCCCC1)c1ccc2ccccc2c1 (configuration not stated)	-97*	5.2µM*	2.6µM*	-85*	/	-26
COC(=O)c1c(C(=O)OC)c2c(-c3ccccc3)cc3cccc1n32	40	?	?	93	4%	34*
CCC(CC)c1nnc(NC(=O)Cc2ccccc2[N+](=O)[O-])s1	0	5%	-21%	1	/	3
